The whole screen tested about 310,000 compounds, of which about 14,000 (4.5%) showed an effect of 50% or more. Effects have a minus sign here. The sample as a whole holds a higher share of strong results than the screen did.
The compounds below were run against human ether-à-go-go-related gene (hERG) potassium channel (human, UniProt Q12809) (assay: primary screen, population patch clamp on CHO cells stably expressing hERG; higher = less effect of the substance).
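Note: peak tail current of the secondary pulse compared with the same well before compound.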

Sequence of human ether-à-go-go-related gene (hERG) potassium channel (Q12809 whole entry, looked up): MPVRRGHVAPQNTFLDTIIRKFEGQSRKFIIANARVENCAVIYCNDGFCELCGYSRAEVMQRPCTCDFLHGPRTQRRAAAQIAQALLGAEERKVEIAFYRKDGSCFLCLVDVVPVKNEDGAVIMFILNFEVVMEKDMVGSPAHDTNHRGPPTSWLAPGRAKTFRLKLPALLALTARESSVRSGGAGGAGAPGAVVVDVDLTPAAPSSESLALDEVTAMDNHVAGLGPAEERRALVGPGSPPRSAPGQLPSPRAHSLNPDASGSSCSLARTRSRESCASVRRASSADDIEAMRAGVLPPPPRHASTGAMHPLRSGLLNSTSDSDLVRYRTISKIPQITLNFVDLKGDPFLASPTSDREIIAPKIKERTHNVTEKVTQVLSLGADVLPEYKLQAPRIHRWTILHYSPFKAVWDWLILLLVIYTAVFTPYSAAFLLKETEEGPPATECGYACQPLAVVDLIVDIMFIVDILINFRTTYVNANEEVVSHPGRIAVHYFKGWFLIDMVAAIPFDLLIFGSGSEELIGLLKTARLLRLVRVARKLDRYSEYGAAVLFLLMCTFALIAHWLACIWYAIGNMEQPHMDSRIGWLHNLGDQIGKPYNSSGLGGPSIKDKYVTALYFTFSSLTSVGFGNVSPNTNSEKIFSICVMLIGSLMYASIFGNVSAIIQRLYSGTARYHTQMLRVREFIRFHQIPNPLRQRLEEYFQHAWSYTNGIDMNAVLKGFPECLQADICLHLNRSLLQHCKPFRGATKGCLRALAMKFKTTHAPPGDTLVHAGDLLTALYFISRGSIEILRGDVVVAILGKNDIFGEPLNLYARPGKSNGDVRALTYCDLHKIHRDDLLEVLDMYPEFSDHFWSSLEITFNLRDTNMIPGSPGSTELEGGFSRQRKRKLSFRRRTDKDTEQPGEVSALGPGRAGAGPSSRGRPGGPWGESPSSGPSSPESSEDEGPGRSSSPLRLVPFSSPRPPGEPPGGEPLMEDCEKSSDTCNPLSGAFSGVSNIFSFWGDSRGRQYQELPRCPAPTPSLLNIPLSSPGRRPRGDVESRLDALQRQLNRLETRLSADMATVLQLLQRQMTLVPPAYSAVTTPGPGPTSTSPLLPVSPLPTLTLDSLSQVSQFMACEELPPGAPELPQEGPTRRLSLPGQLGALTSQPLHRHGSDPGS

| Structure (SMILES) | hERG current change (%, negative = inhibition) at 10uM |
| --- | --- |
| Cc1nc2ccccn2c1C(=O)N/N=C/c1ccccc1[N+](=O)[O-] | 2.26% |
| CSc1ncccc1C(=O)N1CCN(S(=O)(=O)c2ccc3ccccc3c2)CC1 | -34.9% |
| Cc1ccc(CC(=O)Nc2ccc([N+](=O)[O-])cc2C)cc1 | 0.803% |
| CC(=O)Nc1ccccc1NC(=O)C/C(C)=N/NC(=O)c1ccncc1 | 19.6% |
| COc1ccc(S(=O)(=O)N2CCCC(N(C)CCc3ccccc3)C2)cc1OC (stereo not drawn) | -66.5% |
| O=C(NC(Nc1nc2ccc([N+](=O)[O-])cc2s1)(C(F)(F)F)C(F)(F)F)c1ccccc1 | -6.48% |
| Cc1nn2c(NCc3ccccn3)c3c(nc2c1-c1ccccc1)CCC3 | -51% |
| COc1ccc(NC(=O)COc2ccc(C)cc2)c([N+](=O)[O-])c1 | 7% |
| CCOc1ccccc1C(=O)NCCC(=O)O | 8.38% |
| Cn1cc(/C=N/NC(=O)c2cccc([N+](=O)[O-])c2)c2ccccc21 | 14.8% |
| CC(C)=CCOc1ccc2ccc(=O)oc2c1 | -12.9% |
| O=C(c1cccc(C(F)(F)F)c1)N1CCC(O)(CS(=O)(=O)Cc2ccccc2Cl)CC1 | -8.87% |
| CCOC(=O)/C(C#N)=N/Nc1ccc(S(=O)(=O)Nc2cc(OC)nc(OC)n2)cc1 | -13.1% |
| C=CCNC(=O)CCCc1ccccc1 | 7.65% |
| CCOc1ccccc1N(C(=O)c1snc(C(N)=O)c1N)C(C(=O)NC1CCCC1)c1ccco1 (stereo not drawn) | -55% |
| OC(COc1cccc2ccccc12)CN1CCN(c2cccc(Cl)c2)CC1 (stereo not drawn) | 1.82% |
| O=C(Nc1cccc(F)c1)c1cc(S(=O)(=O)NCCC2=CCCCC2)ccc1F | 17.4% |
| Nc1c(C(=O)c2ccc(Cl)cc2)sc2c1c(=O)[nH]c(=O)n2-c1ccccc1 | -24.2% |
| C=CCOc1ccc2ccccc2c1CNn1cn[nH]c1=S | -8.17% |
| Nn1c(CSc2nc3ccccc3o2)nnc1CSc1nc2ccccc2o1 | -22.8% |
| O=C(Cc1ccc(Cl)cc1Cl)OCC(=O)N1CCN(C(=O)c2ccco2)CC1 | -57.6% |
| C[C@]12CCC3C(CC[C@H]4CCCC[C@]34C)C1CC[C@@]2(O)CNCCO (stereo partly drawn) | 15.6% |

| Structure (SMILES) | hERG current change (%, negative = inhibition) at 10uM |
| --- | --- |
| O=C(N/N=C/c1cc(Br)cs1)c1ccc2c(c1)OCCO2 | 10.2% |
| COC(=O)C1CSc2[nH]c(=O)sc2C1c1ccc(OC)c(OC)c1 (stereo not drawn) | 0.0419% |
| CCn1c(SCC(=O)Nc2ncc(C(F)(F)F)cc2Cl)nnc1-c1cccc(C)c1 | -69.9% |
| COc1ccc(Cl)c2sc(N(Cc3cccnc3)C(C)=O)nc12 | 13.2% |
| COCCNC(=O)CCc1c(C)nc2c(c(C)nn2-c2ccc(C)cc2)c1C | -17.6% |
| O=C(OCn1nnc2ccccc2c1=O)c1cc(-c2ccccc2)nc2ccccc12 | 6.74% |
| C=CCn1c(SCc2nc3ccccc3c(=O)[nH]2)nc2sc3c(c2c1=O)CCCC3 | 2.93% |
| CCOC(=O)c1cc(C)sc1NC(=O)CN1CCN(C(=O)C2CCCO2)CC1 (stereo not drawn) | -31% |
| Cc1ccc(C2(CCNS(=O)(=O)c3ccc(C)cc3)CCOC(C(C)C)C2)cc1 (stereo not drawn) | -53.5% |
| Cc1ccc(-c2noc(CN(C(=O)CCN3C(=O)c4ccccc4C3=O)C(C)C)n2)cc1 | -63.6% |
| OC(CNCc1ccc2c(c1)OCO2)COc1ccc(F)cc1 (stereo not drawn) | -55.7% |
| Cl.c1ccc(Nc2c3c(nc4ccccc24)CCC3)cc1 | -76.2% |
| O=C(CSc1ccc([N+](=O)[O-])cn1)Nc1ccccc1N1CCOCC1 | -19.2% |
| CC(O)CN(Cc1ccc(Cl)cc1)CC(C)O (stereo not drawn) | 7.61% |
| Cc1ccccc1NC(=O)N1CCN(c2ncccn2)CC1 | 4.15% |
| O=C(OC(c1ccccc1)c1nccc2ccccc12)c1cccc([N+](=O)[O-])c1 (stereo not drawn) | 8.01% |
| Cc1cccc(OCC(=O)NCCCNC(=O)c2ccc(C)nc2)c1 | 17.9% |
| O=C(CSc1nnc(-c2ccco2)n1CC1CCCO1)NC1CCCC1 (stereo not drawn) | -4.75% |
| CCC(C(=O)Nc1ccccc1OC)n1c(C(=O)OC)cc2ccsc21 (stereo not drawn) | -11.3% |
| COc1ccc(N2CCN(C(=O)c3nc4nc(C)cc(C)n4n3)CC2)cc1 | 9.69% |
| CCCCOc1ccc(C(=O)N/C(=C/C=C/c2ccccc2)C(=O)NC)cc1 | -75.2% |
| Cc1nc2cc(-c3ccccc3)nn2c(C)c1CCC(=O)NCc1ccco1 | -37.4% |

| Structure (SMILES) | hERG current change (%, negative = inhibition) at 10uM |
| --- | --- |
| O=C(Nc1nc(-c2ccc(F)cc2)cs1)c1cnccn1 | -0.514% |
| COc1ccc(NCc2ccc3c(c2)OCO3)cc1Cl | -4.31% |
| CCNc1nc2[nH]c(=O)c3c(c2s1)OC(N)=C(C#N)C3c1ccc(C)cc1 (stereo not drawn) | 1.97% |
| Cc1ccc(-n2c(SCC(=O)NCCC3=CCCCC3)nc3n[nH]c(C)c3c2=N)cc1Cl | -9.38% |
| N#CC(C#N)=NNc1ccc([N+](=O)[O-])cc1 | -2.55% |
| COCCNC(=O)c1cccc(OC2CCN(Cc3ccc(Cl)c(F)c3)CC2)c1 | -37.5% |
| COc1ccc(C)cc1S(=O)(=O)NCCN1CCOCC1 | 17.5% |
| O=C(NNc1ccccc1[N+](=O)[O-])Nc1cccc(Cl)c1 | 19.3% |
| Cc1cccc(OCC(O)CN2C(C)(C)CC(O)CC2(C)C)c1C (stereo not drawn) | -51.3% |
| CCCCN(CC)Cc1ccc(CNC(=O)Nc2ccc(Cl)cc2)o1 | -61.9% |
| CCN(CC)CCN(CC(=O)N(C1CCCCC1)C1CCCCC1)C(=O)c1cccnc1.Cl.O | -71.9% |
| COc1ccc(Cl)cc1NC(=O)CN(C)C(=O)c1cccc(-n2cnnn2)c1 | -53.6% |
| OC1CCN(Cc2cccc(Oc3ccccc3)c2)CC1 | 6.4% |
| COCCNC(=S)N/N=C(\C)c1ccc(-n2ccnc2)cc1 | -66.2% |
| Cc1ccc(CNC(=O)c2cc(-c3ccccc3)nn2CC2CC(c3cccc([N+](=O)[O-])c3)=NO2)cc1 (stereo not drawn) | -8.09% |
| O=C(c1cn(-c2ccccc2)nc1-c1cccnc1)N1CCN(S(=O)(=O)c2cccc(F)c2)CC1 | -13.6% |
| COc1ccc(NC(=O)CS(=O)CC(=O)Nc2ccc(-n3cnnn3)c(C)c2)cc1 (stereo not drawn) | 12.4% |
| CC(C)C(c1nnnn1C1CCCCC1)N1CCc2ccccc2C1 (stereo not drawn) | 2.91% |
| CN(CC(=O)O/N=C(\N)c1ccc([N+](=O)[O-])cc1)S(=O)(=O)c1ccc2ccccc2c1 | -12.6% |
| O=C(O)C(Cc1c[nH]c2ccccc12)N1C(=O)c2ccccc2C1=O (stereo not drawn) | -2.61% |
| CCOC(CNC(=O)c1cccn2c(=O)c3c(C)c(C)sc3nc12)OCC | -12.5% |
| CCOc1ccc(NC(=O)c2ccc(Br)o2)c([N+](=O)[O-])c1 | 5.5% |

| Structure (SMILES) | hERG current change (%, negative = inhibition) at 10uM |
| --- | --- |
| CC(C)=CCN1CCN(CCCc2ccccc2)CC1CCO (stereo not drawn) | -26.8% |
| CCN(CC)S(=O)(=O)c1ccc(NCCCn2ccnc2)c([N+](=O)[O-])c1 | -57.2% |
| O=C1C=C(c2ccccc2)CC(/C=C/c2ccccc2)C1 (stereo not drawn) | -2.91% |
| CS(=O)(=O)c1ccc(Cl)c(NC(=O)c2cc(S(=O)(=O)N3CCOCC3)ccc2N2CCCC2)c1 | -81.3% |
| Cc1ccc(CNC(=S)Nc2ccc(C)c([N+](=O)[O-])c2)cc1 | 17.5% |
| CCOc1cc2c(cc1C=O)OC(C)C2 (stereo not drawn) | 22.1% |
| CC(C)CCNC(=O)C(c1ccncc1)N(CC1CCCO1)C(=O)Cn1nnc(-c2ccc(F)cc2)n1 (stereo not drawn) | -64.8% |
| O=C(c1ccc(F)cc1)N1CCN(c2ccc(N3CCOCC3)nn2)CC1 | -12% |
| CCOC(=O)C1CCN(C(=O)C2CCN(c3nn4c(=O)cc(C)nc4s3)CC2)CC1 | 3.2% |
| O=C1C(Cc2ccc3[nH]ccc3c2)NC(=S)N1c1ccccc1 (stereo not drawn) | 7.61% |
| c1cncc(-c2nc3ccccc3s2)c1 | 2.39% |
| O=C1C=C(Nc2ccc(Cl)cc2)C(=O)N1c1ccc(Cl)cc1 | 9.57% |
| CC(=O)c1ccc(NC(=O)CN2CCC(C(=O)c3ccc(F)cc3)CC2)cc1 | -22.9% |
| CC/C(=N\NC(=O)c1c[nH]c2ccccc12)c1cccs1 | 10.9% |
| O=C1c2ccccc2C(=O)N1CCCCSc1nnc2ccccn12 | -22.7% |
| Cc1cc(C(F)(F)F)nn1Cc1ccc(C(=O)NCc2ccco2)o1 | 5.14% |
| CC1CCN(c2nc(-c3ccncc3)nc3ccccc23)CC1 | -27% |
| CN(C)c1nc2ccccc2c(N)c1-c1ccccc1.O=C(O)C(=O)O | -65.9% |
| CCCc1cc(=O)[nH]c(SCC(=O)c2c(N)n(C3CC3)c(=O)[nH]c2=O)n1 | 6.85% |
| O=C(OCC(=O)N1CCN(c2ccccc2)CC1)c1cccc([N+](=O)[O-])c1 | -28.2% |
| CCOn1c(=O)c(=O)n(OC)c2ccccc21 | -6.73% |
